Results on 8 compounds are retold here after PubChem BioAssay (NCI).

Compounds without any hit were thinned out: in the full panel of roughly 83,000, 20% have a hit.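 In brief: 96-well plates, 48 h treatment, single concentration, percent growth endpoint.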 A number with no mark means an inactive call. The source made the active and inactive calls. How the source made its calls: active means growth percent below 10; inactive means the rest.

Test systems include MOLT-4 leukemia; SR leukemia; RPMI-8226 leukemia; OVCAR-8 ovarian; OVCAR-5 ovarian; OVCAR-4 ovarian; SK-OV-3 ovarian; IGROV1 ovarian; OVCAR-3 ovarian; HS 578T breast; NCI/ADR-RES ovarian; T-47D breast; BT-549 breast; MDA-MB-435 melanoma; SW-620 colon; MCF7 breast; HCT-116 colon; HCC-2998 colon; KM12 colon.
Common to all, as to assay: NCI-60 one-dose screen, 48 h (100 = growth as untreated, 0 = no growth, -100 = all killed)
Common to all, as to settings: 10 µM unless noted

Regarding `CC(CC1CCCCC1)NCc1ccccc1` (configuration not stated), the growth in the assay on MOLT-4 leukemia was 100%; in the assay on SR leukemia, 105%; in the assay on RPMI-8226 leukemia it was 106%; in the assay on OVCAR-8 ovarian it was 106%; in the assay with OVCAR-5 ovarian, 91.1%; in the assay on OVCAR-4 ovarian, 113%. In addition, the growth is 111% in the assay on SK-OV-3 ovarian; 107% in the assay with IGROV1 ovarian; 105% in the assay with OVCAR-3 ovarian; 98.5% in the assay on HS 578T breast; 93.7% with NCI/ADR-RES ovarian; 102% with T-47D breast. Also, the growth with BT-549 breast was 97.7%; in the assay with MDA-MB-435 melanoma, 103%; with SW-620 colon it was 94%; with MCF7 breast, 96.4%; in the assay on HCT-116 colon it was 96.6%; in the assay on HCC-2998 colon it was 95.3%. Moreover, the growth in the assay with KM12 colon is 101%.

With `Cc1ccc(N2COOC3(OOC2)C2CC4CC(C2)CC3C4)cc1`, the growth in the assay on MOLT-4 leukemia was 79.3%; with SR leukemia, 46.4%; in the assay with RPMI-8226 leukemia it was 102%; in the assay on OVCAR-8 ovarian, 99%; with OVCAR-5 ovarian, 101%; with OVCAR-4 ovarian it was 101%. In addition, the growth in the assay with SK-OV-3 ovarian was 101%; in the assay with IGROV1 ovarian, 45.2%; in the assay on OVCAR-3 ovarian it was 102%; in the assay with HS 578T breast, 109%; in the assay on NCI/ADR-RES ovarian, 95.6%; with T-47D breast, 82.7%. The growth was 95.7% in the assay on BT-549 breast; 93.2% with MDA-MB-435 melanoma; 108% with SW-620 colon; 77.6% in the assay on MCF7 breast; 89% with HCT-116 colon; 107% in the assay on HCC-2998 colon. Besides, in the assay on KM12 colon, the growth is 90.6%.

For the compound `COC(=O)[C@@H](C)C[C@H](Cc1ccccc1)NC(=O)c1nc([C@@H](C[C@H](C(C)C)N(C)C(=O)[C@@H](NC(=O)[C@H]2CCCCN2C)C(C)C)OC(C)=O)sc1C`, the growth is 11.1% in the assay on MOLT-4 leukemia; 4.24% (active) in the assay on SR leukemia; 18.2% in the assay on RPMI-8226 leukemia; 15% with OVCAR-8 ovarian; 41.4% with OVCAR-5 ovarian; 50.6% in the assay with OVCAR-4 ovarian. Moreover, the growth in the assay on SK-OV-3 ovarian was 29.9%; in the assay on IGROV1 ovarian it was 22.7%; in the assay on OVCAR-3 ovarian, -37.8% (active); in the assay on HS 578T breast it was 13.7%; with NCI/ADR-RES ovarian it was 16.5%; in the assay on T-47D breast it was 66.1%. For the same compound, the growth with BT-549 breast is -23.4% (active); in the assay on MDA-MB-435 melanoma it was -31.5% (active); with SW-620 colon, 20.1%; in the assay on MCF7 breast it was 12.3%; in the assay on HCT-116 colon, 2.54% (active); in the assay with HCC-2998 colon, 13.8%. Also, the growth in the assay with KM12 colon is 8.06% (active).

For the compound `C1CCC2(CC1)OOCNCOO2`, the growth is 77.9% in the assay with MOLT-4 leukemia; 62.8% with SR leukemia; 102% in the assay on RPMI-8226 leukemia; 101% with OVCAR-8 ovarian; 109% in the assay with OVCAR-5 ovarian; 112% in the assay on OVCAR-4 ovarian. The growth in the assay with SK-OV-3 ovarian was 105%; with IGROV1 ovarian, 104%; with OVCAR-3 ovarian, 103%; in the assay on HS 578T breast, 115%; in the assay with NCI/ADR-RES ovarian it was 101%; with T-47D breast, 89.8%. For the same compound, the growth in the assay on BT-549 breast was 106%; with MDA-MB-435 melanoma it was 101%; in the assay on SW-620 colon, 103%; with MCF7 breast it was 45.7%; with HCT-116 colon, 92.8%; in the assay with HCC-2998 colon, 106%. For the same compound, the growth with KM12 colon is 95.9%.

`O=C(Nc1ccncc1F)c1cn(CC2CC2)c2ccccc12`: the growth is 101% with MOLT-4 leukemia; 116% with SR leukemia; 91.9% in the assay with RPMI-8226 leukemia; 101% in the assay with OVCAR-8 ovarian; 113% in the assay with OVCAR-5 ovarian; 97.7% in the assay with OVCAR-4 ovarian. The growth with SK-OV-3 ovarian is 105%; with IGROV1 ovarian, 109%; in the assay with OVCAR-3 ovarian, 110%; in the assay with HS 578T breast, 98.7%; in the assay with NCI/ADR-RES ovarian, 101%; in the assay on T-47D breast, 92.3%. Further, the growth in the assay with BT-549 breast is 94.4%; in the assay with MDA-MB-435 melanoma, 106%; in the assay with SW-620 colon, 105%; in the assay with MCF7 breast it was 94.9%; in the assay with HCT-116 colon it was 99.5%; with HCC-2998 colon it was 106%. In addition, in the assay with KM12 colon, the growth was 104%.

As for `Cn1cc(-c2csc(-c3cn(CCN4CCOCC4)c4ccc(F)cc34)n2)c2cccnc21`, the growth with MOLT-4 leukemia is 4.03% (active); in the assay with SR leukemia it was 33.7%; in the assay on RPMI-8226 leukemia, 0.0619% (active); in the assay with OVCAR-8 ovarian, 4.93% (active); in the assay with OVCAR-5 ovarian, 75.3%; in the assay with OVCAR-4 ovarian it was 30.5%. The growth in the assay with SK-OV-3 ovarian is 78.7%; with IGROV1 ovarian it was 21%; with OVCAR-3 ovarian, 32.3%; with HS 578T breast, 60.4%; in the assay on NCI/ADR-RES ovarian it was 5.84% (active); with T-47D breast it was -17.7% (active). Moreover, the growth is 10.8% in the assay with BT-549 breast; 32.2% with MDA-MB-435 melanoma; 44.9% in the assay with SW-620 colon; 8.93% (active) with MCF7 breast; 36.9% in the assay on HCT-116 colon; 86.7% in the assay with HCC-2998 colon. In addition, the growth in the assay on KM12 colon was 22.3%.

Take `CCCCCCCCCCCCCCCCCC1OC[C@@H](COC(=O)O[C@@H](C(=O)O[C@H]2C[C@@]3(O)[C@@H](OC(=O)c4ccccc4)[C@@H]4[C@]5(OC(C)=O)CO[C@@H]5C[C@H](O)[C@@]4(C)C(=O)[C@H](OC(C)=O)C(=C2C)C3(C)C)[C@@H](NC(=O)c2ccccc2)c2ccccc2)O1` (some centres not stated): the growth in the assay on MOLT-4 leukemia is 58.7%; in the assay on SR leukemia it was 47.8%; in the assay on RPMI-8226 leukemia it was 15.2%; in the assay with OVCAR-8 ovarian it was 64.8%; in the assay on OVCAR-5 ovarian, 53.9%; with OVCAR-4 ovarian, 80.8%. For the same compound, the growth with SK-OV-3 ovarian was 57.9%; in the assay on IGROV1 ovarian, 50.4%; in the assay with OVCAR-3 ovarian, 29.2%; in the assay with HS 578T breast, 57.3%; in the assay with NCI/ADR-RES ovarian, 106%; in the assay on T-47D breast it was 51.9%. Besides, the growth in the assay with BT-549 breast is 55.2%; with MDA-MB-435 melanoma, -41.2% (active); in the assay with SW-620 colon it was 45.7%; in the assay with MCF7 breast, 24.9%; with HCT-116 colon, 23.4%; in the assay with HCC-2998 colon, 56.8%. Moreover, in the assay with KM12 colon, the growth is 28.7%.

On to `C/C(Cc1ccc(Cl)cc1)=C(\c1ccc(OCCN2CCOCC2)cc1)c1ccc(OC(=O)Cc2ccccc2)cc1`, for which the growth with MOLT-4 leukemia is 94.8%; in the assay on SR leukemia, 87.1%; with RPMI-8226 leukemia it was 84%; with OVCAR-8 ovarian it was 92%; in the assay on OVCAR-5 ovarian it was 91.1%; in the assay with OVCAR-4 ovarian, 101%. The growth in the assay on SK-OV-3 ovarian was 109%; in the assay with IGROV1 ovarian it was 86.4%; with OVCAR-3 ovarian, 101%; in the assay on HS 578T breast it was 99.1%; with NCI/ADR-RES ovarian, 98.7%; in the assay with T-47D breast, 66%. Also, the growth was 96.9% in the assay with BT-549 breast; 98.6% in the assay on MDA-MB-435 melanoma; 96.5% in the assay with SW-620 colon; 69.4% in the assay with MCF7 breast; 86.1% with HCT-116 colon; 91.3% with HCC-2998 colon. Besides, the growth in the assay on KM12 colon was 98%.
